# An excerpt weighted towards active compounds, which were near 22% of everything screened.
# Pf growth 48h: inhibits P. falciparum growth in the first generation, 48 h. Potency, µM (series often up to 28.7 µM), for inactives: at the top dose activity change, negative = inhibition, actives largely listed as inhibitors. 5.9% of 310,000 active. P. falciparum luciferase growth in erythrocytes, 48 h. AID 504832; further: potency means the concentration at half of the fitted maximal effect; on the % scale 0 is the no-effect control and ±100 the full control effect
#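 Erythrocytes infected with P. falciparum carrying an integrated firefly luciferase reporter (2% hematocrit, 0.1% parasitemia final) were exposed to compounds in RPMI 1640 with 0.5% Albumax at 37 C, 5% CO2. Growth inhibition was scored as reduced luminescence.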
# LmPK inh: blocks Leishmania mexicana pyruvate kinase activity; Q27686; AID 1721; Potency, µM (series often up to 57.5 µM), for the others: top-dose activity change, negative = inhibition, actives largely listed as inhibitors; purified LmPK, Kinase-Glo ATP luminescence, 1 h; 0.37% of 290,000 active; further: potency means the concentration at half of the fitted maximal effect; on the % scale 0 is the no-effect control and ±100 the full control effect
# Target sequence (Q27686 whole entry, looked up): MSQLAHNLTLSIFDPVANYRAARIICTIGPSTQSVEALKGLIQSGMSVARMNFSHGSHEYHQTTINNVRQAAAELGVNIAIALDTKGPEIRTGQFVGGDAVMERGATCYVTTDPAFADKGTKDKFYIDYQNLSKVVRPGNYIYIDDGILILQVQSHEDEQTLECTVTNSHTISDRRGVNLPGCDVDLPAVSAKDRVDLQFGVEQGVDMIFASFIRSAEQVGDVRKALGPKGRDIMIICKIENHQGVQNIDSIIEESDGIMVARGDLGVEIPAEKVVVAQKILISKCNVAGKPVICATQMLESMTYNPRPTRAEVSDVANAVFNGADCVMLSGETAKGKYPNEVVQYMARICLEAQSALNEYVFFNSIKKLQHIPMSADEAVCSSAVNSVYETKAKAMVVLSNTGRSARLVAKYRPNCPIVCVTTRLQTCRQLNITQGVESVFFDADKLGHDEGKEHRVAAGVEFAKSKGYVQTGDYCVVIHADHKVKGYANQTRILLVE
#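 In 50 mM imidazole pH 7.2 with 7 mM MgCl2, LmPK (0.1 nM) turned over PEP (0.5 mM) and ADP (0.1 mM) for 1 h at room temperature. Luciferase read-out of ATP.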
# CHX counter: counter-screen hit for Shiga toxin inhibitors, cycloheximide; AID 2314; max response, %; cell reporter, cycloheximide protein synthesis inhibition counterscreen; 12% of 300,000 active; in the data active means max response mostly above about 13%, no sharp cut-off; inactive means mostly below about 14%; further: read at 38.3 µM for the half of the compounds with a filed dose; 0% is about no effect
# Shiga toxin inh: inhibitors of Shiga toxin in Vero cells; Vero cells, Shiga toxin protein synthesis inhibition reporter; AID 2315; 9.2% of 290,000 active; inhibition, % at 38.7 µM; in the data active means inhibition mostly above about 28%, no sharp cut-off; inactive means mostly below about 43%; further: 0% is about no effect
# Pf growth 96h: inhibits malaria parasite growth, 96 h; P. falciparum luciferase reporter growth, 96 h; Potency, µM (top dose mostly 28.7 µM), for inactives: at the top dose activity change, negative = inhibition, hits mostly inhibitors; 6.9% of 320,000 active; further: potency means the concentration at half of the fitted maximal effect; on the % scale 0 is the no-effect control and ±100 the full control effect
#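 Erythrocytes infected with luciferase-expressing P. falciparum were dispensed at 2% hematocrit and 0.05% parasitemia (final), then incubated with compounds 96 hours at 37 C in 5% CO2. Luminescence after detection reagent addition reported growth.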
# An asterisk follows results filed as active; i = inactive; ? = inconclusive; nt = no result shown; + = active, no number; [ ] = another dose, or the depositor's remark. Unless noted, the call rests on the fitted dose curve; in most records, active means well fitted inhibition curve with a large enough effect; inconclusive means small, poorly fitted or top-dose-only effect, or another doubt; inactive means no such curve, though single readings can be large or run the other way.
SMILES,Pf growth 48h,LmPK inh,CHX counter,Shiga toxin inh,Pf growth 96h
COc1ccc(Cl)cc1C(=O)C1CCCN(Cc2cnc(C)s2)C1 (configuration not stated),?,2.9%,17.4*,52.8*,?
CCC1=C[C@@H]2CN(C1)Cc1c([nH]c3ccccc13)[C@@](C(=O)OC)(c1cc3c(cc1OC)N(C)[C@@H]1[C@@](O)(C(=O)OC)[C@H](OC(C)=O)[C@]4(CC)C=CCN5CC[C@]31[C@@H]54)C2,0.477µM*,nt,nt,nt,0.849µM*
CC(C)(C)C(=O)OCc1nc(-c2ccc(Cl)cc2)cs1,377.2%,-7.7%,59.0*,69.4*,146.8%
O=C(COC(=O)c1cnccn1)c1cccc([N+](=O)[O-])c1,7.3%,-2.5%,-2.4,5.3,1.3%
COc1ccc(C(CC(=O)Nc2cc([N+](=O)[O-])ccc2OC)c2ccccc2)cc1 (configuration not stated),-10.1%,-0.1%,-3.6,-6.0,-0.3%
CC/C(=N\NC(=O)C1CCCC1)c1cccc(Br)c1,?,3.6%,10.0,7.5,?
OC1CCCCC1Sc1nc2ccccc2s1 (configuration not stated),114.8%,-2.9%,42.2*,104.1*,?
CS(=O)(=O)Nc1cccc(C2=NN(C(=O)c3ccccc3Cl)C(c3ccccc3O)C2)c1 (configuration not stated),-20.8%,-1.3%,-6.0,-6.2,?
Cc1occc1C(=O)NC1CCCc2ccccc21 (configuration not stated),13.1µM*,9.2%,10.2,16.7,6.3%
Cc1cc(Nc2ccccc2)n(CCO)n1,9.4%,5.8%,-5.1,-17.1,nt
COc1ccc(C(=O)N/N=C(\C)c2ccccn2)cc1OC,?,4.9%,21.8*,41.7*,50.8%
COc1ccc(COc2cc(-c3cccc(OC)c3)nc3ccc(NC(=O)c4ccccc4)cc23)cc1,11.7µM*,5.7%,0.5,18.6,11.7µM*
CC(=O)c1cccc(N(CC(=O)Nc2ccc(F)cc2)S(C)(=O)=O)c1,31.5%,-1.5%,11.3*,41.4*,41.0%
CCOc1ccccc1N(CC(=O)NC(C)(C)C)C(=O)CCC(=O)Nc1nccs1,?,1.2%,-2.9,nt,0.0%
COC(=O)Nc1ccc2c(c1)ncn2C1CCCCC1,69.4%,0.0%,22.7*,31.2*,nt
O=C(O)CN1C(=O)/C(=C/c2ccc(-c3cccc(Cl)c3)o2)SC1=S,nt,nt,-4.0,-5.5,nt
CC(C)Cn1c(=O)c2ccccc2n2c(SCC(=O)N3c4ccccc4CC3C)nnc12 (configuration not stated),18.2%,0.4%,-2.7,-9.1,39.5%
CCn1c(=O)c2cc(C(=O)NCC(OC)OC)sc2c2ccccc21,9.8%[0.00184 µM],1.8%,-1.8,2.1,1.47µM*
O=C(NNc1ccccc1C(F)(F)F)c1sccc1Br,-10.3%,1.5%,-1.3,-3.6,0.5%
CCOC(=O)c1c(C)n(Cc2ccco2)c2ccc(OC)cc12,0.0%,-1.2%,0.7,22.5,nt
O=C(Nc1ccccc1C(=O)O)c1ccc(Br)o1,2.3%,-17.5%,21.3*,38.5*,30.8%
CC1(C)CC(=O)C2=C(C1)O[C@@]1(CCCCN3C(=O)c4ccccc4C3=O)Cc3ccccc3C2O1,1.69µM*,-7.8%[11.5 µM],9.3,i,1.69µM*
CCOC(=O)CC(=O)CSc1nc2cc(C)ccc2cc1C,?,5.3%,5.4,25.2,13.1µM*
Cc1cc(C(=O)CN2C(=O)c3ccccc3C2=O)c(C)n1C1CC1,14.1%,0.8%,23.2*,14.8,0.0%
Cc1cc(C(=O)Nc2nc3c(s2)CCCC3)cs1,-37.8%,-25.6%,40.5*,106.9*,-14.0%
SMILES,Pf growth 48h,LmPK inh,CHX counter,Shiga toxin inh,Pf growth 96h
CCC1(C)Cc2nc3[nH]c(=S)n(-c4ccccc4C)c(=O)c3cc2CO1 (configuration not stated),-18.2%,0.6%,-6.0,-4.4,-5.4%
C/C(=N\NC(=O)c1ccoc1C)c1cccc2ccccc12,?,2.5%,61.7*,80.0*,12.2%
O=C(NCc1ccccc1)c1ccc2c(c1)C(=O)N(Cc1cccnc1)C2=O,27.3%,-8.9%,1.0,-4.4,?
O=C(COC(=O)C1CC2C=CC1C2)NCc1ccc(F)cc1 (configuration not stated),20.0%,-0.4%,11.8,-7.8,52.1%
COc1ccc(/C(N)=C/C(=O)C(C)(C)C)cc1,76.0%,-2.9%,18.8*,60.2,64.8%
Cc1[nH]c2ccccc2c1C(=O)COC(=O)C1CCC1,24.6%,1.0%,23.1*,40.2,-16.0%
COc1ccc(NC(=O)Nc2ccc3c(c2)CCC3)cc1,32.5%,-3.7%,26.7*,36.0*,56.7%
C=CCSc1nnc(-c2ccc(Cl)cc2Cl)o1,197.3%,-16.4%,43.1*,92.2*,44.1%
O=C(CN1CCCC1)Nc1ccccc1Sc1ccc(Cl)cc1,?,-4.4%,6.5,20.4,?
COC(=O)c1ccc(NC(=O)C2CCCO2)cc1 (configuration not stated),81.6%,1.5%,37.9*,35.3*,?
COc1ccc(C(OCCN2CCC[C@H](C(=O)O)C2)(c2ccc(OC)cc2)c2ccc(OC)cc2)cc1,nt,nt,-6.1,2.8,nt
Nc1cc2c3c(cccc3c1)C(=O)N(CCN1CCCC1)C2=O,11.7µM*,8.6%,-1.6,6.4,5.86µM*
Cc1ccc(NC(=S)NC2CCSc3ccccc32)cc1 (configuration not stated),?,0.6%,9.9,18.1,?
O=C(N/N=C/c1ccc(N2CCOCC2)cc1)c1ccc(NS(=O)(=O)c2cccs2)cc1,9.8%,1.1%,7.8,12.8,48.1%[5.75 µM]
CCOC(=O)c1[nH]c(C)c(C(=O)OCC(=O)Nc2sc3c(c2C#N)CCCCC3)c1C,11.4%,2.8%,-4.4,-1.6,25.7%
Cc1ccccc1NC(=O)Nc1ccc2c(c1)OCO2,91.2%,-20.9%,44.4*,76.6*,90.0%
Cn1cc(-c2ccc(Cl)cc2)cc(C#N)c1=O,0.4%,-20.6%,11.3,9.9,-30.5%
COc1ccccc1C1C(C(=O)c2ccco2)=C(O)C(=O)N1c1cc(C)on1 (configuration not stated),-4.0%,-0.7%,-1.5,-9.6,9.3%
Cc1cc(C(=O)Nc2ccc(N3CCOCC3)c3nonc23)ccc1[N+](=O)[O-],-12.6%,-6.4%,-0.7,29.2,19.4%
CCOc1cc2c(cc1OCC)-n1cccc1C(c1ccccc1O)NC2 (configuration not stated),8.28µM*,6.0%,3.9,-10.7,5.9%
O=C(COC(=O)c1ccc(Cl)nc1)NNC(=O)c1ccc(Br)cc1,-15.0%,nt,nt,nt,-23.2%
Cc1ccc(S(=O)(=O)N[C@@H](C)C(=O)OCC(=O)N2c3ccccc3NC(=O)C2(C)C)cc1,-14.8%,nt,nt,nt,-17.8%
CCN(CC)S(=O)(=O)c1ccc(N2CCN(S(=O)(=O)c3ccccc3)CC2)nc1,?,-0.8%,-9.6,-2.5,-11.5%
O=C(CCC(=O)Nc1cccc(C(F)(F)F)c1)NCC1CCCO1 (configuration not stated),14.4%,1.9%,7.4,-2.7,4.2%
CCCCCCCCCCOC(=O)Cn1c(COc2ccccc2OC)[n+](C)c2ccccc21,1.65µM*,2.5%,-2.9,-7.6,?
Cc1nn2c(-c3ccccc3)nnc2c2ccccc12,19.1%,-17.8%,11.3*,40.7,?

# Screening results (PubChem)
